CHO-K1 Ca ag = nonselective activator or artifact in parental CHO-K1 cells; actives 0.48% (n = 360,000); Fluo-8 calcium fluorescence; scaled to maximal ATP response, vehicle zero; AID 602248; activation, % at 3 µM; in the data active = activation above about 15%;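 note: untransfected CHO-K1 host cells lacking M1 receptor as counterscreen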
CHRM1 agonist = agonists of human M1 muscarinic receptor | P11229 | CHO-K1 hM1, Fluo-8 calcium fluorescence, agonist mode; 0% DMSO, 100% acetylcholine EC100 | activation, % at 3 µM | actives 0.33% (n = 360,000);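 active = activation above the run's mean compound activation plus 3 SD, cut at about 16% in these data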;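 note: peak over basal fluorescence ratio within a 140 s kinetic read after compound addition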
Target sequence (P11229 whole entry, looked up): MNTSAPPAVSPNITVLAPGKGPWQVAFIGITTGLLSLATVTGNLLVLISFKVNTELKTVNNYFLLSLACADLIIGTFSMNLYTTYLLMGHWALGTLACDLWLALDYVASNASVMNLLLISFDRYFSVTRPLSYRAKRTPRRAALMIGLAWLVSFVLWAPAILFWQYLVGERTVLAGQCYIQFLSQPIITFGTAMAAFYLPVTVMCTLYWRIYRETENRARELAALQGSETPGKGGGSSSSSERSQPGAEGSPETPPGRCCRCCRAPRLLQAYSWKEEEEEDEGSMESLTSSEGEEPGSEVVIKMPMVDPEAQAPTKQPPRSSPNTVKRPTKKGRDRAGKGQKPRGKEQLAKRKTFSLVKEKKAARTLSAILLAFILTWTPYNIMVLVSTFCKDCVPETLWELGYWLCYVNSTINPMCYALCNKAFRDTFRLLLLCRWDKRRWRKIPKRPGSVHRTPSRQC
CHRM1 PAM = potentiates human M1 receptor response to acetylcholine; activation, % at 3 µM; actives 0.088% (n = 360,000); CHO-K1 hM1, Fluo-8 calcium fluorescence, ACh EC20; 0% = ACh EC20, 100% = maximal ACh; AID 588819; in the data active = activation above about 19%, passing the limit was not always enough
M1 antag = human CHRM1 antagonism. CHO-K1 hM1, Fluo-8 calcium fluorescence, ACh EC80 antagonist. actives 1.3% (n = 360,000). inhibition, % at 3 µM. AID 588852;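 active = percent inhibition above its own plate's cutoff, namely the mean of that plate's compound wells plus 3 SD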;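 note: peak over basal fluorescence ratio during 140 s after agonist addition; 0% = ACh EC80 plus DMSO and 100% = DMSO alone without agonist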
CHO-K1 Ca antag = counter-screen for M1 antagonists: effect in parental CHO-K1 cells | ATP-induced calcium, Fluo-8 fluorescence | inhibition, % at 3 µM | actives 0.6% (n = 360,000) | AID 602250;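 active = inhibition above a per-plate cutoff, the plate's mean sample inhibition plus 3 SD, cut at about 24% in these data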;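 note: 0% = DMSO plus EC80 ATP and 100% = DMSO alone without ATP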
M1 PAM parental = M1 PAM counterscreen hit in parental CHO-K1 cells; activation, % at 3 µM; actives 0.02% (n = 360,000); AID 602247; ATP EC20, Fluo-8 calcium fluorescence; 0% at ATP EC20, 100% at ATP max;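 active = activation above the run cutoff, the mean activation of all test compounds plus 3 SD, cut at about 40% in these data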;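 note: peak over basal fluorescence ratio in a 140 s read after ATP addition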
Numbers without * were called inactive. This is a sample that favours compounds with a hit; in the whole collection about 2.4% have one here.

SMILES | CHO-K1 Ca ag | CHRM1 agonist | CHRM1 PAM | M1 antag | CHO-K1 Ca antag | M1 PAM parental
O=C(Nc1ccc2nc(-c3cccs3)c(-c3cccs3)nc2c1)N1CCOCC1 | 4.1 | -4.1 | -21.4 | 78.4* | -4.9 | 13.6
CCOC(=O)c1c(NC(=O)CSc2nnc(-c3ccccc3C)n2C)sc(C(C)=O)c1C | 1.8 | -3.6 | -18.6 | 46.4* | 20.8 | -9.2
O=S(=O)(Nc1cccc(F)c1)c1cccc2nsnc12 | 4.5 | -8.9 | 6.7 | -4.6 | -7.9 | 17.0
Nc1c(Br)cc2c(c1Br)C(O)c1ccccc1-2 (stereo unspecified) | 0.2 | -0.9 | 11.6 | -19.0 | -1.8 | -2.5
Cc1ccccc1C(=O)Nc1cccc(NC(=O)Cn2cnc3c(=O)n(C)c(=O)n(C)c32)c1 | 7.2 | -4.5 | -3.1 | 13.1 | 9.8 | -3.2
CSc1ccccc1C(=O)Nc1cccc([N+](=O)[O-])c1 | 1.4 | -2.9 | 7.0 | 1.8 | -10.2 | -7.8
O=C(O)CCCN1C(=O)C2C3CCC(O3)C2C1=O (stereo unspecified) | 2.2 | -4.4 | -0.8 | 9.9 | -2.3 | 17.8
COCc1nnc(NC(=O)c2ccc(OC)cc2OC)s1 | -0.2 | -2.0 | 6.1 | 2.8 | 5.0 | -1.0
Cc1sc(NC(=O)/C=C/C(=O)O)c(C(N)=O)c1-c1ccc(C(C)(C)C)cc1 | 0.2 | -1.2 | 9.1 | -7.7 | -9.0 | 14.5
CCn1c(COc2cccc(C)c2C)nnc1SCC(=O)Nc1cc(C)on1 | 17.5* | -4.9 | 12.5 | -1.3 | 1.9 | 7.3
CCc1nc2ccc(C(=O)Nc3ccc(NC(C)=O)cc3)cn2c1N(C)CCCc1ccccc1 | 1.8 | -4.3 | -29.2 | 46.7* | 1.8 | 6.0
CC(C)c1ccc(OCC(O)CNC(C)c2ccccc2)cc1 (stereo unspecified) | 21.0* | -2.7 | 1.5 | 9.3 | -7.7 | 23.6
CCOC(=O)c1ccc(NC(=S)NC2CCCC2)cc1 | 6.4 | -6.9 | -3.5 | 7.3 | 16.9 | -11.8
CCc1nc2ccc(C(=O)Nc3cccc(OC)c3)cn2c1N(C)CCCc1ccccc1 | 0.3 | -8.8 | -2.5 | -2.7 | 6.0 | 9.3
O=C(CN1CCCCC1)NN(Cc1ccccc1)c1ccccc1 | 0.6 | -12.9 | -34.1 | 61.3* | -0.4 | 9.7
CCOC(=O)c1cc(C(C)(C)C)n(CCCN2CCOCC2)c1C | 1.0 | -3.4 | 5.2 | -10.1 | -13.9 | 16.6
C=CCc1cccc(/C=N/NC(=O)c2ccccc2OC)c1O | 1.4 | -7.5 | -3.0 | -2.2 | 1.3 | 12.0
CCCCCCCCCCCCCCCC[n+]1cccc2ccccc21 | -0.6 | -12.9 | -24.9 | 47.5* | 12.2 | -1.5
NS(=O)(=O)c1ccc(NCc2ccccc2OCc2ccccc2F)cc1 | 4.5 | -4.4 | -1.1 | 10.8 | 1.8 | 11.8
CC(OC(=O)CNC(=O)c1ccc(Cl)cc1)C(=O)NC1CCCCC1C (stereo unspecified) | 0.4 | 7.3 | 13.8 | -6.1 | 25.2* | -21.7
COc1ccccc1NS(=O)(=O)c1ccc(C)c(C(=O)NCCCN2CCCC2=O)c1 | -0.5 | 3.0 | 13.6 | -0.1 | 30.5* | -3.1
CSc1ccc(CN2CCC(C)(Oc3ccc4ccccc4c3)C2)cc1 (stereo unspecified) | 0.4 | -6.0 | 0.8 | -7.7 | -0.1 | -3.6
CN(C)c1nc(Nc2ccc(Cl)cc2)nc(OCC#N)n1 | 0.9 | -4.8 | -6.6 | 8.8 | 27.3* | -9.7
CC1(C)CC(=O)C(C=NCCN2CCN(C3CC(=O)N(c4cccc(Br)c4)C3=O)CC2)=C(O)C1 (stereo unspecified) | 3.1 | -2.3 | -1.8 | 7.9 | -12.8 | 7.3
CCOc1ncccc1C(=O)Oc1ccc2c(c1)OCO2 | 1.0 | -3.3 | -0.2 | 1.5 | -10.3 | 13.9
SMILES | CHO-K1 Ca ag | CHRM1 agonist | CHRM1 PAM | M1 antag | CHO-K1 Ca antag | M1 PAM parental
CC(Sc1nnc(N)s1)C(=O)c1c(N)n(C)c(=O)n(C)c1=O (stereo unspecified) | 18.2* | -0.8 | 3.2 | 0.6 | 14.1 | -0.3
COc1ccccc1C(=O)Nc1ccc2c(c1)nc(CN1CCN(C(C)=O)CC1)n2C | -0.6 | -2.7 | -5.6 | 6.3 | 24.2* | -7.5
Cc1noc(C)c1C(c1ccccc1)S(=O)(=O)c1ccccc1 (stereo unspecified) | 0.3 | -8.3 | 8.1 | -11.6 | 28.4* | -11.2
Nc1ccc(S(=O)(=O)Nc2nc(-c3ccccc3)cc(-c3ccccc3O)n2)cc1 | 2.4 | 20.3* | 1.5 | -13.3 | -7.5 | 12.9
CCOC(=O)N1CCN(C(=O)c2c[nH]c3ccc(S(=O)(=O)N(C)c4cccc(C)c4)cc3c2=O)CC1 | 0.5 | 3.6 | 3.1 | -9.7 | -6.7 | 1.4
OC(CNCCc1ccccc1)COc1ccc(OCC(O)CNCCc2ccccc2)cc1 (stereo unspecified) | 0.5 | -7.9 | -3.5 | 6.8 | -2.9 | 16.9
N#Cc1ccccc1CSc1nc2ccc(NC(=O)c3ccccc3C(=O)O)cc2s1 | 2.6 | -12.7 | 3.1 | 3.0 | 31.2* | -12.4
CN(C)/C=C\C(=C/C(=O)C(F)(F)F)Nc1ccccc1Oc1ccccc1 | 0.5 | -5.3 | 12.0 | -9.7 | -12.0 | 0.4
COc1ccc(F)cc1C(=O)C1CCCN(C(=O)CSc2ccccn2)C1 (stereo unspecified) | 3.8 | -2.4 | 9.0 | -10.2 | -7.0 | 21.2
COc1ccc(/C=N/NC(=O)CNC(=O)COc2ccccc2)cc1 | 0.2 | -8.7 | 8.7 | -11.4 | -6.8 | 25.8
CCN1C(=O)c2n[nH]c(C(=O)OC)c2C1=O | 0.0 | -3.4 | 1.3 | -20.3 | -2.7 | 3.1
Cc1ccc(C)n1-n1c(C)nc2sc3c(c2c1=O)CCCCC3 | 0.8 | -4.9 | -21.2 | 27.6* | -9.5 | 18.6
Cc1ccc(NC(=O)COC(=O)CN2C(=O)NC(C)(C)C2=O)cc1S(=O)(=O)N1CCOCC1 | 19.5* | 1.0 | 5.9 | 3.9 | 6.1 | 4.5
O=C(Nc1ccncc1)Nc1ccc(F)c(Cl)c1 | 11.2 | 4.2 | -0.3 | 8.2 | 23.7* | -0.3
CC(C)Nc1nc(NC(C)C)nc(NS(=O)(=O)c2ccc(N)cc2)n1 | 0.0 | -3.5 | -4.8 | 0.7 | -6.9 | 1.9
COc1ccc(-c2csc(NC(=O)c3ccco3)n2)cc1 | 0.9 | -3.5 | 3.6 | -4.8 | 16.7 | 4.9
COCCN1CCC(CNCc2cn[nH]c2-c2ccc(C)c(C)c2)C1 (stereo unspecified) | 0.0 | -6.6 | 4.4 | -4.5 | -10.8 | 10.1
Cn1c(CCN2CCN(c3ccccn3)CC2)nc2cc(NC(=O)COc3ccccc3)ccc21 | 8.6 | 0.5 | -23.9 | 58.1* | -19.8 | 10.9
N#Cc1ccsc1NC(=O)CCN1CCN(C(c2ccccc2)c2ccccc2)CC1 | 0.0 | -10.8 | -23.4 | 29.8* | -26.1 | 3.0
CC(c1ccccc1)n1c(Br)nc2c1c(=O)[nH]c(=O)n2C (stereo unspecified) | 1.1 | -2.1 | 1.7 | -1.1 | -3.6 | 4.6

Screening results from PubChem.
